{"source": "the supplement of paper PMC6555819", "data": [{"tested_on": "VDR:RXRa (NR concentration 270 nM, RXRa partner concentration 90 nM)", "test": "PBM binding z-score (relative to random genomic background probes); higher = stronger binding; sequences stand for … in GC…GCGATTGACAGCGTAGAATGAAGG", "protocol": "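Protein-binding microarray (Agilent 4x180K custom design, double-stranded 60-nt probes: 5' GC cap, 34-nt variable region, 24-nt constant primer region; full probe sequence given). Purified or IVT nuclear receptor:RXRα heterodimers (3:1 NR:RXRα, mostly 270:90 nM) or homodimers were incubated for 1 h in PBS with 2% milk and no ligand, then detected with Alexa488 antibodies. Fluorescence from o1-orientation probes (~5 replicates averaged) was converted to z-scores against 500 random hg19 background probes. Variable regions are seed direct-repeat (DR0–DR5) sites, all their single-nucleotide variants and half-site ablations.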", "values": [{"sequence": "CGAACTAGGTCGAAGGACAGTGAAAGGCGACGTA", "PBM binding z-score": -0.183}, {"sequence": "ACTAGGTGGTCAGCTGAGGTCACACACAATTCGG", "PBM binding z-score": 4.54}, {"sequence": "CAAACTAGGTCAAAGGTCAAAGTAGAGCCAACCA", "PBM binding z-score": 6.71}, {"sequence": "TCGAGTAGGTTACCGGGGCATTCAGGGATGAAGA", "PBM binding z-score": 0.816}, {"sequence": "ATATGTGGGTTAGGGTCATTCAGAAAGTAGGGAA", "PBM binding z-score": 4.97}, {"sequence": "CGAACTAGGTCACCAGGACAGTGAAGAGGTTGGA", "PBM binding z-score": 1.93}, {"sequence": "CAAACTAGGTCAAAGGTCAAAGTTGAGCCAACCA", "PBM binding z-score": 6.85}, {"sequence": "CTAAGTAGGTTAAGGGGGTCATTCAGTTTGAAAG", "PBM binding z-score": 7.19}, {"sequence": "AGCGAAAGGTCGAAGGTGAGTATACCCACCCGAA", "PBM binding z-score": 2.8}, {"sequence": "CTATGTAGGTTAAGGGGGTCATTCACTTTGAAAG", "PBM binding z-score": 7.21}, {"sequence": "CGAACTAGGTCAACAGGACAGTGAAGAGGTTGGA", "PBM binding z-score": 1.53}, {"sequence": "GGAACGAGGGCAAAGGTGATAGCATCTGTCGACG", "PBM binding z-score": 1.92}, {"sequence": "ATATGTAGGTTAGGGTCATTGAGAAAGTAGGGAA", "PBM binding z-score": 4.27}, {"sequence": "CGTCCAAGGTCATGGGAGGTCAGTGAAGACAGAT", "PBM binding z-score": 7.07}, {"sequence": "ATATGTAGGTTAGGGTCATTTAGAAAGTAGGGAA", "PBM binding z-score": 4.26}, {"sequence": "GATACAAGGTCAGCTAGAGGCCAGAGTATGGAAA", "PBM binding z-score": 3.19}, {"sequence": "CCGAGTAGGTTACGAGGGGCCATTCAGTGCGAAT", "PBM binding z-score": 3.09}, {"sequence": "TCGAGTAGCTTACGGGGGCATTCAGGGATGAAGA", "PBM binding z-score": 2.45}, {"sequence": "CCTGGCAGGCCAGGGTCACTCAAGCATTTCGCTT", "PBM binding z-score": 2.52}, {"sequence": "TCTCGGAGGACACGAAAGGTCAGTGCTCGACATC", "PBM binding z-score": 2.92}, {"sequence": "TCTCGGAGGACACGAAAGGGCAGAGCTCGACATC", "PBM binding z-score": -0.0327}, {"sequence": "CCTAGTAGGTTATGGGGCATTCAGGCAACGGTGA", "PBM binding z-score": 0.233}, {"sequence": "CCTAGTTGGTCAGGTGGTCACACACCGGATATGA", "PBM binding z-score": 0.156}, {"sequence": "CGTCCAAGGTCAATGCTAGGTCACTGAAAGCATT", "PBM binding z-score": 5.55}, {"sequence": "TCAAGTAGGTTACGGGGGCATTCAGGGATGAAGA", "PBM binding z-score": 4.11}, {"sequence": "GCTGCTAGGTCAACTGATGGTCAGCTAGAGCTCG", "PBM binding z-score": 1.5}, {"sequence": "CCGAGTAGGTTACGAGGGGGCATTCCGTGCGAAT", "PBM binding z-score": 4.84}, {"sequence": "GATACAGGGTCATCTAGAGGCCAGAGTATGGAAA", "PBM binding z-score": 5.14}, {"sequence": "ATATGTAGGTCAGGGTCATTCAGAAAGTAGGGAA", "PBM binding z-score": 5.08}, {"sequence": "AGTCAAAGTTCAGGACGAGGTACCGTAAAGCACG", "PBM binding z-score": 2.08}, {"sequence": "CCTAGTGGGTCAGGAGGTCACACACCGGATATGA", "PBM binding z-score": 4.65}, {"sequence": "CATACAGGGTAAGCTAGGCCAGAGTAGGGACGGC", "PBM binding z-score": -0.528}, {"sequence": "CGGAGTAGGTTACGAGGGGGCATTCAGTGCGAAT", "PBM binding z-score": 5.44}, {"sequence": "ACTAGTTGTTCAGCTGAGGTCACACACAATTCGG", "PBM binding z-score": 4.06}, {"sequence": "TCATATAGGTAATAGGTGAAAGTCGGTGTGGTAA", "PBM binding z-score": 0.883}, {"sequence": "TATACAGGGTCTAAGGCCAGAGTACGAATGTCGA", "PBM binding z-score": 0.486}, {"sequence": "TCGAGTAGGTTACGGGGGCATCCAGGGATGAAGA", "PBM binding z-score": 3.51}, {"sequence": "GATCCAGGGTCAGCTAGAGGCCAGAGTATGGAAA", "PBM binding z-score": 3.16}, {"sequence": "CTATGTTGGTTAAGGGGGTCATTCAGTTTGAAAG", "PBM binding z-score": 6.64}, {"sequence": "GCTGCTAGGTAAGGTTGGTCAGCTAACGGGTACG", "PBM binding z-score": -0.447}]}]}
